# TDP1 cell noCPT: qHTS for Inhibitors of human tyrosyl-DNA phosphodiesterase 1 (TDP1): qHTS in cells in absence of CPT. AID 686978, 2013. Potency, µM (doses to about 46.2 µM), actives largely listed as inhibitors. DT40 Tdp1-/- hTDP1 cells, no CPT, ATP luminescence, 48 h. 15% of 420,000 active; further: nearly all actives have a fitted effect of over 55% in size
#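 Chicken DT40 Tdp1-/- cells stably complemented with human TDP1 were seeded at 400 cells/well with DMSO in place of 20 nM camptothecin. After compound pinning, cells grew at least 48 hr at 37 °C; viability read by CellTiter-Glo luminescence.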
# TDP1 block: qHTS Assay for Inhibitors of Tyrosyl-DNA Phosphodiesterase (TDP1); Tyrosyl-DNA phosphodiesterase 1 (Homo sapiens), Q9NUW8; recombinant TDP1, AlphaScreen DNA substrate cleavage; Potency, µM (series often up to 130 µM), most hits filed as inhibitors; 0.28% of 350,000 active; further: nearly all actives have a fitted effect of over 40% in size
# Target sequence (Q9NUW8 whole entry, looked up): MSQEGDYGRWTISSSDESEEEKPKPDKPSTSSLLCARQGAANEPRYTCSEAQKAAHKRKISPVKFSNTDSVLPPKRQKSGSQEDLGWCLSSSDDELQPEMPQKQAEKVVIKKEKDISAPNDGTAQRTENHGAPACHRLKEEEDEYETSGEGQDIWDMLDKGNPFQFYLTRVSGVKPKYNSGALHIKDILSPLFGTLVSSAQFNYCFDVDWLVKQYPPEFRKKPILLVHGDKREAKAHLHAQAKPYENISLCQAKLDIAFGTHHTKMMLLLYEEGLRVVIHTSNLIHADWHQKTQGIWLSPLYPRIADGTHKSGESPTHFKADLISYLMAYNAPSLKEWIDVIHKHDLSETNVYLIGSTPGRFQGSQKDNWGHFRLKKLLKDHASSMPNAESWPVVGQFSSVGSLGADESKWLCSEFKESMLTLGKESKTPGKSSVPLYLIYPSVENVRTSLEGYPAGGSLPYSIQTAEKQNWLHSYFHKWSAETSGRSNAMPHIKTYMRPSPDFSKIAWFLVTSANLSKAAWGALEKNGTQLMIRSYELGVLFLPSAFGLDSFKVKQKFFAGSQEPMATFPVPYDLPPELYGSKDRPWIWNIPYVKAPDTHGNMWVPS
#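 Signal: AlphaScreen proximity between streptavidin donor and anti-FITC acceptor beads on intact substrate. Reaction: Tdp1 1 nM, substrate 15 nM final, 5 min RT after 15 min compound preincubation.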
# DT40 TDP1 CPT: qHTS for Inhibitors of human tyrosyl-DNA phosphodiesterase 1 (TDP1): qHTS in cells in presence of CPT; chicken DT40 Tdp1-/-;hTDP1 cells + 20 nM CPT, ATP luminescence, 48 h; Potency, µM (top dose mostly 46.2 µM), actives largely listed as inhibitors; 12% of 420,000 active; further: nearly all actives have a fitted effect of over 55% in size
#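 Chicken DT40 Tdp1-/- cells stably complemented with human TDP1 were seeded at 400 cells/well in medium containing 20 nM camptothecin, exposed to pin-transferred compounds, and grown at 37 °C for at least 48 hr. Viability was read as ATP luminescence.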
# TGFb SMAD3 inh: qHTS for Inhibitors of TGF-b; Potency, µM (doses to about 46.1 µM), usual class: inhibitors; 1.2% of 410,000 active; HepG2 CAGA-GFP TGF-b/SMAD3 reporter, GFP fluorescence, 18 h; TGF-beta stimulated, 500 pg/mL final; further: nearly all actives have a fitted effect of over 65% in size
#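 GFP signal (ex488/em500-530) from TGF-beta-stimulated HEPG2 CAGA-GFP cells, 500 pg/mL final, 18 h at 37 degrees C in DMEM plus 1% FBS, normalized to unstimulated and DMSO-stimulated controls.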
# HepG2 tox: qHTS for Inhibitors of TGF-b: Cytotox Counterscreen. HepG2 CAGA-GFP viability, ATP luminescence, 18 h. Potency, µM (top dose mostly 46.1 µM), usual class: cytotoxic. 0.76% of 410,000 active
#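 HepG2 CAGA-GFP cells (1000/well, DMEM with 1% FBS) received compound, then TGF-beta at 500 pg/mL final, and were incubated 18 hours at 37 degrees C. Viability was read by CellTiter-Glo luminescence. Media-only wells were set as complete cell-killing and DMSO as no toxicity.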
# IL-1B inflam inh: qHTS for Inhibitors of Inflammasome Signaling: IL-1-beta AlphaLISA Primary Screen; 4.7% of 360,000 active; activity change, % at 57.5 µM; THP-1 LPS/ATP IL-1B secretion, AlphaLISA, 16 h; stronger effect = lower value; in the data active means activity change below about -50%; inconclusive means mostly about -30% to -49%
#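 THP-1 cells pretreated 1 hr with compounds (up to 57.5 uM final), then stimulated with LPS (250 ng/mL final) plus ATP (1.25 mM final); secreted IL-1B measured by AlphaLISA after 16 hr, decreased signal indicating inhibition.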
# Hits are given with their value; – = inactive; ? = inconclusive; · = no result given; ! = a repeat was not active; [ ] = dose if it differs, or a comment. In the library only some 19% were active in any assay of this set; here they are far more common. Unless noted, the call rests on the fitted dose curve; in most records, active means well fitted curve in the direction sought with a large enough effect; inconclusive means small, poorly fitted or top-dose-only effect, or another doubt; inactive means no such curve, though single readings can be large; an effect the other way counts as inactive or inconclusive.
SMILES,TDP1 cell noCPT,TDP1 block,DT40 TDP1 CPT,TGFb SMAD3 inh,HepG2 tox,IL-1B inflam inh
C=CCNc1nc2cc(-c3ccccc3OC)sc2c(=O)n1C,?,·,?,–,–,–
COc1cc2nc(N(CCCN(C)C)C(=O)c3ccc(C(=O)c4ccccc4)cc3)sc2cc1OC,?,·,?,?,15.8µM,-105.1
C[C@@H](NC(=O)c1nc[nH]c1C(=O)N[C@@H](Cc1ccccc1)C(=O)OCc1ccccc1)c1ccccc1,18µM,–,?,?,–,–
COc1cc(NC(=O)c2cc(-c3ccccc3)nc3c2cnn3C(C)C)cc(OC)c1OC,5.8µM,–,13µM,–,–,–
Cc1[nH]c2ccccc2c1C(O)CN1CCC2(CC1)OCCO2 (stereo not given),16.4µM,–,?,–,–,–
COc1ccc(N=C2C(=O)N3c4c(cccc42)C(C)=CC3(C)C)cc1,2.6µM,–,5.2µM,–,–,–
Cc1ccc(N(C)S(=O)(=O)c2cccc(C(=O)N(C)Cc3cnn(-c4ccccc4)c3)c2)cc1,?,–,?,?,–,-81
S=C(NCCCc1ccccc1)NC1CCCCC1,?,–,?,?,–,-89
O=C(CCn1cccn1)N1CCCC(N2CCN(c3cccc(C(F)(F)F)c3)CC2)C1 (stereo not given),15µM,–,?,?,–,–
CSc1nc2ccc(NC(=O)c3c(-c4ccccc4)noc3C)cc2s1,?,·,–,–,–,-65.2
C=CCNC(=O)C1CCN(c2ccc(S(=O)(=O)N3CCOCC3)cc2[N+](=O)[O-])CC1,?,–,–,–,–,–
COCCn1c(=O)[nH]c2cc(C(=O)NCCN3CCN(c4cccc(Cl)c4)CC3)ccc2c1=O,3.26µM,–,14.6µM,–,–,–
c1ccc(C[C@H]2CN=C(Nc3ccccc3)N2CC2CCC2)cc1,?,–,?,–,–,–
OC(c1ccc(F)cc1)c1nc(-c2csc3ccccc23)cs1 (stereo not given),26µM,·,18µM,?,–,–
O=c1cc(Nc2ccc3c(c2)OCO3)[nH]c(=O)n1-c1ccc(Br)cc1,23µM,–,?,–,–,–
COc1cc(-c2cc(C)c3cccc(OC)c3n2)cc2c1OCCN(C(=O)CCn1nc(C)cc1C)C2,18µM,·,–[9.04 µM],·,·,·
CCOC(=O)c1cc(NC(=O)c2ccc(C)cc2)c(=O)n2c1oc1ccc(Cl)cc12,–,–,–,–,–,·
O=C(O)c1ccc(N2CCCCCC2)c(N2C(=O)c3ccccc3C2=O)c1,–,–,–,–,–,–
Cc1c(OCC(F)(F)F)ccnc1CSc1nc2ccccc2[nH]1,23µM,–,?,–,–,?
Cc1ccc(Nc2c(-c3ccc(C)cc3)nc3c(C)cccn23)cc1,?,–,14.6µM,–,–,·
COc1ccc2c(c1)[C@H]1[C@H](CO2)[C@H](c2ccccc2)[C@]2(C)C(=O)N[C@@H](C)C(=O)N12,·,–,·,·,·,·
CC1=C(c2ccc(C(C)C)cc2)S(=O)(=O)N=C1N1CCN(c2ccccc2F)CC1,18µM,–,?,–,–,·
NC1(C(=O)O)CCc2cc(P(=O)(O)O)ccc21 (stereo not given),–,–,–,·,·,·
Cc1nnc(NC(=O)CSc2nccn2Cc2ccc(F)cc2)s1,?,–,?,–,–,–
CCN(CCCNC(=O)c1cc2cc3ccc(OC)cc3nc2s1)c1cccc(C)c1,?,–[12.3 µM],?,12.6µM,12.6µM,·
SMILES,TDP1 cell noCPT,TDP1 block,DT40 TDP1 CPT,TGFb SMAD3 inh,HepG2 tox,IL-1B inflam inh
Cc1cccc(Nc2n[nH]c(C)c2[N+](=O)[O-])c1,–,–,–,–,–,–
O=C(NCCC1CCCCN1S(=O)(=O)c1ccccc1)C(=O)Nc1ccccc1 (stereo not given),?,–,?,–,–,–
Cc1nc([N+](=O)[O-])c(Sc2nc3ccccc3[nH]2)n1Cc1ccccc1,11.6µM,–,8.2µM,–,–,-105.3
c1ccc(-c2noc(-c3cccnc3)n2)nc1,?,–,–,–,–,–
COc1cc(NC(=O)Cn2c(=O)n(-c3ccccc3)c(=O)c3c4c(sc32)CCCC4)cc(OC)c1,–,–,–,–,–,·
C#CCN1C=CC(=O)[C@@H](OC(=O)Nc2ccccc2Br)[C@H]1c1ccccc1Br,?,·,23µM,?,–,–
CCOc1ccc(NC(=O)N2CCc3ccccc3C2)cc1,–,–,–,–,–,–
COc1ccc(NC(=O)c2c(-c3ccc(C)cc3)nnc3ccccc23)c(OC)c1,16µM,–,18µM,–,–,·
COC(=O)[C@@]12C[C@@H](CC(=O)N3CCSCC3)C(=O)N(Cc3ccccc3)C1=CCC(C)(C)C2,?,·,–,·,·,–
O=C(c1ccoc1)N1CCC2(CC1)Oc1ccc(F)cc1C(=O)C21CC(c2ccc(Cl)cc2)=NO1 (stereo not given),?,–,?,–,–,-56
COC(=O)c1ccc(C23CC4(C2)[C@H](CN(C)[C@@H]4c2ccccc2)C3c2ccccc2)cc1 (stereo not given in full),?,–,?,–,–,–
COc1ccccc1N(C(=O)c1snc(C(N)=O)c1N)C(C(=O)NC1CCCCC1)c1cccc(OC)c1OC (stereo not given),16.4µM,·,?,–,–,–
OCCC1CN(Cc2cccn2-c2nccs2)CCN1Cc1ccc(F)c(F)c1 (stereo not given),18µM,·,13µM,–,–,–
COc1ccccc1N1C(=N)S/C(=C\c2ccc(-c3ccccc3C(=O)O)o2)C1=O,–,11µM,–,–,–,–
CCOC(=O)CNc1ncnc2nc[nH]c12,–,–,–,–,–,–
COCCC(=O)N1CCC(Oc2ccc(C(=O)NCCCC3CCCC3)cc2)CC1,21µM,–,21µM,–,–,–
CNC(=O)[C@]1(C)C[C@H]1[C@H](NC(=O)[C@]1(C)C[C@H]1[C@H](NC(=O)OCc1ccccc1)c1ccccc1)c1ccccc1,·,–,·,·,·,·
Cc1ccc(N2CCN(Cc3nnc(-c4ccc5c(c4)OCO5)o3)CC2)c(C)c1,23µM,–[12.3 µM],?,–,–,·
CCOc1ccc(-c2nonc2NC(=O)COc2ccc(C)c(C)c2)cc1OCC,–,–,–,–,–,·
Cc1cc(C)n(-c2ccc(C(=O)OCC(=O)Nc3cc(S(C)(=O)=O)ccc3Cl)cc2)n1,–,–,–,–,–,–
Cc1cc(C)c2oc(=O)cc(CN3CCC(C)CC3)c2c1,26µM,·,?,–,–,–
CCC(C)N=CC1=C(O)CC(c2ccccc2)CC1=O (stereo not given),–,–,–,–,–,–
CSc1ccc(C(=O)Nc2ccc(-c3nc4ccccc4s3)c(O)c2)cc1,?,–,?,–,–,·
CCNC(=O)c1c(NC(=O)COc2ccc(F)cc2)sc2c1CCCC2,–,·,–,–,–,·
O=C(Nc1nc(-c2ccco2)c(-c2ccco2)s1)C1CCC1,18.4µM,–,14.6µM,–,–,?

# Assay outcomes deposited in PubChem BioAssay by National Center for Advancing Translational Sciences (NCATS).
